# An excerpt weighted towards active compounds, which were near 1.5% of everything screened.
# mIDH1 inhibitor – qHTS for Inhibitors of mutant isocitrate dehydrogenase 1 (IDH1): qHTS. Isocitrate dehydrogenase [NADP] cytoplasmic (Homo sapiens), O75874. IDH1-R132H enzyme, NADPH consumption, diaphorase/resazurin fluorescence. Potency, µM (series often up to 76.6 µM), inactives show at the highest dose activity change, negative = inhibition, hits mostly inhibitors. hit rate 0.093% among 390,000. AID 602179, 2012; also: potency is read from the fitted curve at half-maximal effect; % is scaled to controls: 0 for no effect and ±100 for the full control effect; nearly all actives have a fitted effect of over 65% in size
# Target sequence (O75874 whole entry R132H, stated change not applied): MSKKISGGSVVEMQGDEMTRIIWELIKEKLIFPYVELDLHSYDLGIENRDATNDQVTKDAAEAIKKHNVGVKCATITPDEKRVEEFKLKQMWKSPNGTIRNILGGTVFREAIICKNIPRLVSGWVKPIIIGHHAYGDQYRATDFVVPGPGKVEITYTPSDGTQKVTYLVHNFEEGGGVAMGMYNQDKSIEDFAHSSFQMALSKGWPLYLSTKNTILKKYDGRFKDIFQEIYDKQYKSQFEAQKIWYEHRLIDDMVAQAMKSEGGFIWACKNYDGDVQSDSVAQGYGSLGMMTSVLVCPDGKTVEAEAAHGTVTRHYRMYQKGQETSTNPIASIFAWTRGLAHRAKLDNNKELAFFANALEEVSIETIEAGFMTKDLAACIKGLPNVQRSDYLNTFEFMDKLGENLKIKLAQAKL
#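 IDH1-R132H (0.5 ug/mL dispensed) in pH 7.5 Tris buffer was preincubated 30 min with compound, then given a substrate mix of 0.016 mM NADPH and 2 mM alpha-KG for 80 min at room temperature; remaining NADPH was read by diaphorase/resazurin fluorescence.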
# gsp antag – qHTS for Antagonists of gsp, the Etiologic Mutation Responsible for Fibrous Dysplasia/McCune-Albright Syndrome: qHTS. hit rate 0.4% among 340,000. gsp-mutant cells, cAMP HTRF, 30 min. AID 624288, 2012. Potency, µM (series often up to 76.9 µM), for inactives: at the highest dose activity change, negative = inhibition, most hits filed as inhibitors; calls by dose curve; cell line not stated here;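 also: intracellular cAMP measured with PDE inhibitor Ro 20-1724 present during compound exposure; potency is read from the fitted curve at half-maximal effect; % is scaled to controls: 0 for no effect and ±100 for the full control effect; nearly all actives have a fitted effect of over 65% in size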
#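 Cells, 2000/well, grown 16–24 h in DMEM 10% FBS with 0.5 mg/ml G418, then compounds plus […] (300 uM addition stock), 30 min at 37C. cAMP read by HTRF (cAMP-d2 and anti-cAMP antibody-K in lysis buffer) after 30 min RT.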
# IL2 activator – qHTS of IL-2 Activators; activation, % (series mostly up to about 46 µM); hit rate 0.065% among 360,000; AID 652025, 2013; IL-2 activation reporter assay, cell-based qHTS; stimulated with anti-CD3/CD4/CD28 beads; in transgenic mouse T cells; in the data active = activation above about 50%; inconclusive = mostly about 30% to 49%; also: 0% is about no effect
#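 First, unstimulated transgenic mouse T cells were exposed to compound for 60 min. Next, anti-CD3/anti-CD4-coated beads with anti-CD28 were added. Finally, after 18 h at 37 degrees C, EGFP and DsRed were imaged.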
# BRCA1 expr act – qHTS Assay to Identify Small Molecule Activators of BRCA1 Expression. MCF7-BRCA1-FFLuc reporter, luminescence, 48 h; response scale: scaled: vehicle 0%, 10 µM genistein 100%. Potency, µM (top dose mostly 46.1 µM), inactives show top-dose activation, most hits filed as activators. hit rate 1.1% among 380,000; also: potency is read from the fitted curve at half-maximal effect; nearly all actives have a fitted effect of over 80% in size
#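 Using MCF7 cells harboring a BRCA1 firefly luciferase reporter, plated 2 h before compound pinning, the screen measured luminescence after 48 h incubation. Responses were normalized to DMSO and 10 microM genistein, then fitted for concentration-effect.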
# gsp ag – qHTS for Agonist of gsp, the Etiologic Mutation Responsible for Fibrous Dysplasia/McCune-Albright Syndrome: qHTS. Potency, µM (series often up to 76.9 µM), for inactives: at the top dose activation (cAMP increase), hits mostly activators. gsp mutant cells, cAMP HTRF, 30 min. AID 624287, 2012. hit rate 0.13% among 340,000; active = well fitted activation curve with a large enough effect; inconclusive = small, poorly fitted or top-dose-only effect, or another doubt; inactive = no such curve, though single readings can be large or run the other way; cell line not stated here;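 also: phosphodiesterase inhibitor Ro 20-1724 added with compounds to block cAMP breakdown; potency is read from the fitted curve at half-maximal effect; nearly all actives have a fitted effect of over 60% in size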
#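 Cells stably selected in G418 were plated at 2000/well, grown 16-24 hr, then given compounds in DMSO with the PDE inhibitor […] (300 uM solution added) for 30 min at 37C; cAMP was read by HTRF.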
# Starred values were filed as active, the others as inactive; ? = inconclusive; · = no result given; [ ] = remark or other dose. Unless noted, calls follow the shape of the dose curve; as a rule, active = well fitted curve in the direction sought with a large enough effect; inconclusive = small, poorly fitted or top-dose-only effect, or another doubt; inactive = no such curve, though single readings can be large; an effect the other way counts as inactive or inconclusive.
SMILES,mIDH1 inhibitor,gsp antag,IL2 activator,BRCA1 expr act,gsp ag
CC(/C=C/c1ccc(O)cc1)=N/O,6%,-1%,1,13µM*,7%
Cc1ccc(-c2nnc(-n3nc(C)cc3C)c3ccccc23)cc1,11%,35µM*,0,21%,2%
N#Cc1c(C(F)(F)F)cc(-c2ccccc2Cl)[nH]c1=O,0%,28µM*,1,0%,15%
Cc1ccsc1CN(C)c1ncnc2ccc(-c3ccoc3)cc12,·,·,-1,-6%,·
CCc1c(O)cc2n(c1=O)-c1ccc(Cl)cc1C2(C)C,1%,45µM*,-2,-9%,?
COc1cc2c(cc1NC(=O)CSc1ccc(C)cc1)oc1ccccc12,-1%,-24%,2,0%,-21%
CC1(C)Oc2ccc3ccc(=O)oc3c2/C(=C/Nc2ccc(O)cc2)C1=O,-4%,-12%,0,0%,12%[15.4 µM]
Cc1cc(C)cc(N(C(=O)CNC(=O)c2ccco2)C(C(=O)NC2CCCC2)c2cccnc2)c1 (configuration not stated),-6%,-3%,-2,-24%,-15%
O=C(Nc1nc(-c2cccs2)cs1)C1=COCCO1,3%,-23%,0,4µM*,1%
CC(C)C(=O)Nc1ccc(-c2nnc(-c3ccccc3)o2)cc1,14%,0%,0,170%,-24%
COc1ccc(NC(=S)Nc2ncccc2C)cc1OC,-1%,-7%,1,7.9µM*,0%[15.4 µM]
CCCc1ccc(OCC(=O)Nc2sc(C(=O)OCC)c(C)c2C(=O)OCC)cc1,-2%,·,·,·,·
CN(C)Cc1c(C(=O)N/N=C/c2cccc(OCc3ccccc3)c2)nnn1-c1nonc1N,10%,50µM*,-2,3%,-43%
Cc1csc(SCC(=O)Nc2nc3ccccc3s2)n1,3%,11%[15.4 µM],0,2.8µM*,-6%
O=C(Nc1ccccc1F)Nc1ccccc1F,5%,-6%,1,5µM*,?
CC1CN(S(=O)(=O)c2cccc(C(=O)N(CCc3ccccc3)Cc3ccccc3)c2)CC(C)O1 (configuration not stated),0%,?,-1,-41%,-11%[15.4 µM]
O=C(CC1CCCCC1)NCc1ccc(Cl)cc1,7%,1%,0,11µM*,6%[15.4 µM]
COc1ccc(-c2nn(-c3ccccc3)cc2/C=C2/SC(=S)N(CCC(=O)O)C2=O)cc1,-21%,32µM*,-3,-70%,-5%[15.4 µM]
COc1cccc(-c2cnc3c(NC(C)=O)cc(-c4ccc(C(=O)N5CCOCC5)cc4)cn23)c1,·,·,-1,-15%,·
CC(C)Oc1cccc(C(=O)NC(=S)Nc2ccccc2)c1,6%,-11%,-1,13µM*,-19%
COc1cccc(/C(C)=N/NC(=O)c2ccc(N(C)C)cc2)c1,-3%,4%,-2,4.5µM*,15%
O=C(COc1ncnc2cc([N+](=O)[O-])ccc12)N(CCc1ccccc1)Cc1ccccc1,-3%,28µM*,1,0%,?
O=c1c2ccccc2oc2ccc(Oc3ccccc3)cc12,0%,-7%,-3,3.5µM*,14%
O=[N+]([O-])c1ccc(N2CCc3ccccc3C2)nc1,5%,-2%,-1,11µM*,-1%
CN1CCC/C1=C/C=C1\SC(=S)NC1=O,3%,-16%,0,10µM*,-3%
SMILES,mIDH1 inhibitor,gsp antag,IL2 activator,BRCA1 expr act,gsp ag
COc1ccc(Cl)cc1N(C)c1nc(N2CCN(S(=O)(=O)c3ccc(C)cc3)CC2)c2ccccc2n1,·,·,·,8%,·
O=C1c2ccccc2NC(c2ccc(Br)s2)N1O (configuration not stated),12%,-2%,1,-63%,16µM*
CCOc1ccccc1NC(=O)Cn1cnc2onc(-c3ccc(F)cc3)c2c1=O,-5%,·,·,-9%,·
COc1cc2ccccc2cc1C(=O)Nc1ccc(C)cc1,1%,32µM*,-1,-4%,5%
Clc1nc(NCC2CCCO2)c2[nH]cnc2n1 (configuration not stated),·,·,·,8%,·
CC(=O)NCCCc1ccc(C(=O)COC(=O)CNC(=O)c2ccc3ccccc3c2)cc1,·,·,·,16%,·
COc1cc(NC(=O)CC2C(=O)N(c3cccc(C)c3)C(=O)N2Cc2ccc(F)cc2)cc(OC)c1 (configuration not stated),19%,·,·,·,·
COc1cccc2cc(-c3cn4cccc(C)c4n3)c(=O)oc12,2%,4%,0,?,7%
O=C(CC(=O)c1ccccc1)Nc1cccc([N+](=O)[O-])c1,12%,·,-1,?,-17%
CSc1ccc(CNc2ccccn2)cc1,-4%,9%,0,10µM*,-20%
O=C(Nc1ccc(Nc2ccccc2)cc1)c1ccccc1,7%,-2%,0,3.5µM*,-36%
CCOC(=O)C1CCCN(C(=O)CSCc2ccccc2)C1 (configuration not stated),8%,14%,-2,17%,-26%
CC(C)CCNC(=O)Cn1c(SCc2cccc(F)c2)nc2ccncc21,·,·,·,0%,·
Cc1cc(Br)ccc1NC(=O)c1ccc(NS(=O)(=O)c2c(C)noc2C)cc1,-9%,·,·,-8%,·
O=C(O)CCCCCN1C(=O)/C(=C\c2cn(-c3ccccc3)nc2-c2cccs2)SC1=S,?,35µM*,2,-18%,-49%
COc1cccc(C(=O)N=c2sc3cc(S(C)(=O)=O)ccc3n2C)c1,-9%,-1%,0,6.3µM*,-5%[15.4 µM]
CCOc1ccc2oc(C(=O)N(C)CC(=O)Nc3ccc(OCC)c(OCC)c3)c(C)c2c1,6%,-14%,-1,-6%,-6%[15.4 µM]
N#C/C(=C\c1c(Oc2ccc(Br)cc2)nc2ccccn2c1=O)c1nc2ccccc2s1,2%,·,·,·,·
O=C1c2cccc(NCCCNCCO)c2C(=O)c2cccc(NCCCNCCO)c21,14%,40µM*,-4,-94%,-3%
CCOc1ccc2oc(C(=O)Nc3ccc4c(c3)OCO4)c(C)c2c1,7%,2%,2,2.8µM*,-9%[15.4 µM]
Cc1ccc(NC(=O)c2ccc3c(SCC(=O)O)c4c(nc3c2)CCCC4)c(Br)c1,4%,-22%,-1,5%,13µM*
COC(=O)Cn1c(=NC(=O)c2cccc(OC)c2)sc2cc(OC)ccc21,2%,6%,-2,10µM*,?
Cc1cc2c(cc1C)NC(=O)CC(c1ccccc1)=N2,5%,8%,0,3.2µM*,16%
COC(=O)c1cccc(C#CC(NP(=O)(c2ccccc2)c2ccccc2)c2ccccc2)c1 (configuration not stated),-10%,-19%,1,-20%,·

# Screening data deposited in PubChem by National Center for Advancing Translational Sciences (NCATS).
